Assays:
Experiment in all cases: DAPPL (digital affinity profiling via proximity ligation, sequencing); 10 mM Tris-HCl pH 7.5, 50 mM NaCl, 1 mM DTT, 4% glycerol, room temperature, 30 min; GST-TFs on glutathione beads, 16-mer random dsDNA library, 0.1% formaldehyde crosslink after washing; high values mean tight binding
Conditions in all cases: protein: recombinant; tags: N-terminal GST; dsDNA, one strand shown
FEV = molecular target: T1, FEV (Homo sapiens, UniProt Q99581 1-238)
T1 sequence: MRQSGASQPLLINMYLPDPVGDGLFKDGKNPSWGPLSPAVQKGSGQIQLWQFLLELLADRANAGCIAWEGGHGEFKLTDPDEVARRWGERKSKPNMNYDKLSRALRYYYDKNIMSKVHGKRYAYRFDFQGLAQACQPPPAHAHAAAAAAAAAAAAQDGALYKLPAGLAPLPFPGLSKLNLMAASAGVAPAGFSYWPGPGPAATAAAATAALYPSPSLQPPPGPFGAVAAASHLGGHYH
Procedure, shortened: (§1)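 After expression in yeast as GST fusions, human transcription factors were bound to glutathione beads, DNA-barcoded and mixed with a tag-only sample. The pools were incubated with 200 nmole of a 16-mer random double-stranded DNA library in Tris/NaCl/DTT/glycerol buffer (30 min, room temperature), washed and crosslinked with 0.1% formaldehyde. Proximity ligation with BsaI/T4 ligase ran for 1 h at 37 °C, before PCR amplification and sequencing on an Illumina NextSeq500. Binding signal is a hexamer's read frequency for a factor divided by its frequency for the tag-only sample.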

ETV5 = ETV5 (Homo sapiens, UniProt P41161 1-510)
Sequence of ETV5 (P41161 whole entry): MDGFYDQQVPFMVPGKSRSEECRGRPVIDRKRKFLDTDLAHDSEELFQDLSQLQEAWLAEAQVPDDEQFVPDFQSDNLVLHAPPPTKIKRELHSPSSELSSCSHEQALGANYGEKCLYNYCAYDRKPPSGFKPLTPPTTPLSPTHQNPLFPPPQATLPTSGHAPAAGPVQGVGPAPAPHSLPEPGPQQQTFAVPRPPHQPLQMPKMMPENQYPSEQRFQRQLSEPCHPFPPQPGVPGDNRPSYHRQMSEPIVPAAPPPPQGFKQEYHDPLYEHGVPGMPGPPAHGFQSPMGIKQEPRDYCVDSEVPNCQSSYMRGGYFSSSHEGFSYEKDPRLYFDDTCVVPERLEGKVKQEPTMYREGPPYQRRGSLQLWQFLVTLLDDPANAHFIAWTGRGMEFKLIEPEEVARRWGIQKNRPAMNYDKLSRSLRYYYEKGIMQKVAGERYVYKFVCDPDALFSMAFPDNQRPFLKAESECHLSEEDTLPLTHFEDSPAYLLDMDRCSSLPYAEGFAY
Procedure, shortened: as §1

SPIC = molecular target: T2, SPIC (Homo sapiens, UniProt Q8N5J4 1-248)
T2 sequence: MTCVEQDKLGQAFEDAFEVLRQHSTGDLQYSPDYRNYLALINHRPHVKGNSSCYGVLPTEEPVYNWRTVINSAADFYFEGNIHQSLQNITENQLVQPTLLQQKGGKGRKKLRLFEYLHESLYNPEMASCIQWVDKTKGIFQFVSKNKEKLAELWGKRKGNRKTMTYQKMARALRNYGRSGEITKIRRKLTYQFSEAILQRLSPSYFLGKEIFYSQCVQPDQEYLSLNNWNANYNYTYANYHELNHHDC
Procedure, shortened: as §1

ELF4 = ELF4 (Homo sapiens, UniProt Q99607 1-663)
Sequence of ELF4 (Q99607 whole entry): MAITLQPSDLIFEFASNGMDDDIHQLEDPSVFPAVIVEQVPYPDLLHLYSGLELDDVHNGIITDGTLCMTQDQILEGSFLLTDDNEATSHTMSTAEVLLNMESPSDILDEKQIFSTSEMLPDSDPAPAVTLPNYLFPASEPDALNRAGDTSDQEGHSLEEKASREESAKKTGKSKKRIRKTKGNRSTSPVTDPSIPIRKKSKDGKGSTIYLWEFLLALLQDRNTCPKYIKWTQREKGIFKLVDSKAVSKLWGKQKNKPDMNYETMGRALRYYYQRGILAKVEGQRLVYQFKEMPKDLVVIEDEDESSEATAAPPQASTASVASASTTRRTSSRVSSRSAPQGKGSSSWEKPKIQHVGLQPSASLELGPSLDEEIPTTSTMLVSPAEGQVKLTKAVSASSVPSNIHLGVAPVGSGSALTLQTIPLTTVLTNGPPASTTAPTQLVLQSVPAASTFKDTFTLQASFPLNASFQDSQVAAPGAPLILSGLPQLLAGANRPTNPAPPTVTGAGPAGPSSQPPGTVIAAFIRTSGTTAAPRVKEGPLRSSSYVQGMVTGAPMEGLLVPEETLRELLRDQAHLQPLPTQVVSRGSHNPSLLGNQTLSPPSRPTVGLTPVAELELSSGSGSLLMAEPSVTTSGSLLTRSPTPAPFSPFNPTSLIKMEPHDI
Procedure, shortened: as §1

ELK4 = molecular target: T3, ELK4 (Homo sapiens, UniProt P28324-2 1-405)
T3 sequence: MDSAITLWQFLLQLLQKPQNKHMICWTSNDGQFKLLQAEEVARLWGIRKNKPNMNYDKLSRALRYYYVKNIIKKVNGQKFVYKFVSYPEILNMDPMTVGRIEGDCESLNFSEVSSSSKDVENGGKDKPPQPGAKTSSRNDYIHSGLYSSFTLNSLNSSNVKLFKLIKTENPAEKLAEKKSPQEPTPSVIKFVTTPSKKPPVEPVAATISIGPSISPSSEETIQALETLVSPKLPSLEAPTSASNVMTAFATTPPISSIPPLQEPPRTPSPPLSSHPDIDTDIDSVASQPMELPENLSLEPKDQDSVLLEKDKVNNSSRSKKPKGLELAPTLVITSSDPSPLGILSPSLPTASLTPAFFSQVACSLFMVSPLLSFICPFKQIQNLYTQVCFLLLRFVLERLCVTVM
Procedure, shortened: as §1

ETV2 = molecular target: T4, ETV2 (Homo sapiens, UniProt O00321 1-342)
T4 sequence: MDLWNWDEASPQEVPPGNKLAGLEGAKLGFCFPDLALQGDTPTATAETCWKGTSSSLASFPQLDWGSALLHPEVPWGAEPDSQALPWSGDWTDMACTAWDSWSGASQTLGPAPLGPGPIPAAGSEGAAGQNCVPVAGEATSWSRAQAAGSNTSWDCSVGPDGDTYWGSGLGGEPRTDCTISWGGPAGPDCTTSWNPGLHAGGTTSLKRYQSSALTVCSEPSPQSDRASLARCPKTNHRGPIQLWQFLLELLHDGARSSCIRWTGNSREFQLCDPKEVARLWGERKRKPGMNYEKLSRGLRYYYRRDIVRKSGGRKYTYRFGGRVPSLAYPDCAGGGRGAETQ
Procedure, shortened: as §1

ELF3 = molecular target: T5, ELF3 (Homo sapiens, UniProt P78545 1-371)
T5 sequence: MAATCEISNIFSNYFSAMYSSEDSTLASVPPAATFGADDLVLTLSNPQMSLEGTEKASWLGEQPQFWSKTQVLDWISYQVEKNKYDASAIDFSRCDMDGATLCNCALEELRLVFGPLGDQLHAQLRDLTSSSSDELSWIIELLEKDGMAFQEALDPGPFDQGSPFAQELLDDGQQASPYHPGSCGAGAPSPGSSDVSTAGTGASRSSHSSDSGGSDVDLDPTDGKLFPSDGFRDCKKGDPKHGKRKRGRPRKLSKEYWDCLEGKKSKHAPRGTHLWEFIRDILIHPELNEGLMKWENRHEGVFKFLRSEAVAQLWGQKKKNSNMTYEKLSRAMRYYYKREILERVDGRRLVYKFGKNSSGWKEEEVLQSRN
Procedure, shortened: as §1

ERF = molecular target: T6, ERF (Homo sapiens, UniProt P50548 1-548)
T6 sequence: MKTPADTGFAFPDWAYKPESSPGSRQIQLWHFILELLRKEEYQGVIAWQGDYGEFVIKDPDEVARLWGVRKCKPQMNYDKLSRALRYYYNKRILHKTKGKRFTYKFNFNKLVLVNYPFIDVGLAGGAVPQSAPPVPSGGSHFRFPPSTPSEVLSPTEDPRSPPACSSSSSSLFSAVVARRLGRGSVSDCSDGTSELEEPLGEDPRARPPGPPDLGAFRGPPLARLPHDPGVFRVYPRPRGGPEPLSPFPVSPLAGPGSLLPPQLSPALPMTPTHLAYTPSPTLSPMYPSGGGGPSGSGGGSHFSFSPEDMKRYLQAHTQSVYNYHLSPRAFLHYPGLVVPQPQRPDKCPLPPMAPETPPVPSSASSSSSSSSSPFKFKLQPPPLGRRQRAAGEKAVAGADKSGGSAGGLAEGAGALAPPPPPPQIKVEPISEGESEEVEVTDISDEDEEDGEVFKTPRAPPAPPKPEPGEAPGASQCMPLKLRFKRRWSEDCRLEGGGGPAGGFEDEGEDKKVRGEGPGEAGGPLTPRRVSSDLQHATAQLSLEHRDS
Procedure, shortened: as §1

ETV3L = molecular target: T7, ETV3L (Homo sapiens, UniProt Q6ZN32 1-361)
T7 sequence: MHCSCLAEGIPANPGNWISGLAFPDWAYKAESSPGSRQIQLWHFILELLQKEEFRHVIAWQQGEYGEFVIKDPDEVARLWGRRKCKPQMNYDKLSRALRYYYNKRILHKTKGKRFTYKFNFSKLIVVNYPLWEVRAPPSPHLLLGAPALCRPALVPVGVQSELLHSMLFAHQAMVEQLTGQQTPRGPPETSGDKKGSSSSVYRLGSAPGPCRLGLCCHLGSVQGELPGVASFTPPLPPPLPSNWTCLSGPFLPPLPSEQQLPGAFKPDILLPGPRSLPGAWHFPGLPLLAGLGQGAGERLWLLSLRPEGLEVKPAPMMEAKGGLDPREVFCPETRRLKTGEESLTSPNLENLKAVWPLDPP
Procedure, shortened: as §1

ETS2 = molecular target: T8, ETS2 (Homo sapiens, UniProt P15036 1-469)
T8 sequence: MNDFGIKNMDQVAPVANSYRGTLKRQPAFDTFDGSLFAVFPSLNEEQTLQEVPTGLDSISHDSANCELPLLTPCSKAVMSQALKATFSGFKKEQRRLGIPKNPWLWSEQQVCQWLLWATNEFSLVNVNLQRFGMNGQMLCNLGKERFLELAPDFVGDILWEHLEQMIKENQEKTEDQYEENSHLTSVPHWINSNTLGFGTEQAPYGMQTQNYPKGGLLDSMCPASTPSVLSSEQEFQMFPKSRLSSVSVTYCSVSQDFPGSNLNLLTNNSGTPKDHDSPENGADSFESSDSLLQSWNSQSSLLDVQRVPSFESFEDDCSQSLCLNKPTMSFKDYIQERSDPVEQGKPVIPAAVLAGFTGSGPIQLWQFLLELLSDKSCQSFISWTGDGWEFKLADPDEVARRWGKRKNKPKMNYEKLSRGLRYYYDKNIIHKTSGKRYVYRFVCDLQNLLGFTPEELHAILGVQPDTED
Procedure, shortened: as §1

ETV7 = molecular target: T9, ETV7 (Homo sapiens, UniProt Q9Y603 1-341)
T9 sequence: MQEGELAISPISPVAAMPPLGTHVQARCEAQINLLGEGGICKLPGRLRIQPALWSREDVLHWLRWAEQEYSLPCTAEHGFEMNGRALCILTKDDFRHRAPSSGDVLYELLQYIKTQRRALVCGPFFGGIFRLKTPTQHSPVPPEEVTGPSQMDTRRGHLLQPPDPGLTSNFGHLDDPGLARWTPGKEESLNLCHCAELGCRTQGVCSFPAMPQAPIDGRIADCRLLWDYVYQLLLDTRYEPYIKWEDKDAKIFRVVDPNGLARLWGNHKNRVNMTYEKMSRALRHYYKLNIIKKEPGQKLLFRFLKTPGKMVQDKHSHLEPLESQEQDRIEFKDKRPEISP
Procedure, shortened: as §1

ELF5 = molecular target: T10, ELF5 (Homo sapiens, UniProt Q9UKW6-2 1-255)
T10 sequence: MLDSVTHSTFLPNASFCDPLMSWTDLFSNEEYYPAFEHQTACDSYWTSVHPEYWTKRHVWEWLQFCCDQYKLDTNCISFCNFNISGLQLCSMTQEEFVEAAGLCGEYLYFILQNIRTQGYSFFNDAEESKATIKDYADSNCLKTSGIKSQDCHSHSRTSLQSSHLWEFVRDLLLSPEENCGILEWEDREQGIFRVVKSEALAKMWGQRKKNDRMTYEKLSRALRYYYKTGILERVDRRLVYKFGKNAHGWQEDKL
Procedure, shortened: as §1

ETV3 = molecular target: T11, ETV3 (Homo sapiens, UniProt P41162-2 1-143)
T11 sequence: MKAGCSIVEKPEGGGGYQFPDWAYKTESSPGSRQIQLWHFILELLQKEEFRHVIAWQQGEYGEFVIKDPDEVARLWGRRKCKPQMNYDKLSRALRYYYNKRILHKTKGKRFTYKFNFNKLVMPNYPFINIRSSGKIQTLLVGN
Procedure, shortened: as §1

ETV6 = ETV6 (Homo sapiens, UniProt P41212 1-452)
Sequence of ETV6 (P41212 whole entry): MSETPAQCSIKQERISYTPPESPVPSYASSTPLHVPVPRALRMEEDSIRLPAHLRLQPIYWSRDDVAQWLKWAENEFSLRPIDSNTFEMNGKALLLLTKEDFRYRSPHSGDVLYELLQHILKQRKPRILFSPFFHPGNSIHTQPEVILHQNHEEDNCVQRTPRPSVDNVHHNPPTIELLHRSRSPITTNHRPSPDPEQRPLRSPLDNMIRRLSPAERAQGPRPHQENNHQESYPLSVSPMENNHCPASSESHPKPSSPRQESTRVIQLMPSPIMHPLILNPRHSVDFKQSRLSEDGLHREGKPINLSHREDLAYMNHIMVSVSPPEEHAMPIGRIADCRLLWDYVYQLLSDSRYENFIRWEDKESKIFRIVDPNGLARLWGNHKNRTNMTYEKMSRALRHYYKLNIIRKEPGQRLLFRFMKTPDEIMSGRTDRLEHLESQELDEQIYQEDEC
Procedure, shortened: as §1

SPDEF = molecular target: T12, SPDEF (Homo sapiens, UniProt O95238 1-335)
T12 sequence: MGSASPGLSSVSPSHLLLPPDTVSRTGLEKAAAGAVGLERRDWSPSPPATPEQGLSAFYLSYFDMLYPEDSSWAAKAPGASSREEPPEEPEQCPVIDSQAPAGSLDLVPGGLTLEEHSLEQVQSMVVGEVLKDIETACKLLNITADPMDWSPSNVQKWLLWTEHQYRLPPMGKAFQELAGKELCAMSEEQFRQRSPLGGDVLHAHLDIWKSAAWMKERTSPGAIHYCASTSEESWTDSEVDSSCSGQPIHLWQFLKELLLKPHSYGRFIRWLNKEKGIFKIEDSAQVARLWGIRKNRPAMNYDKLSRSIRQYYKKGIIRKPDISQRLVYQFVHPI
Procedure, shortened: as §1

Sequence | binding signal (FEV) | binding signal (ETV5) | binding signal (SPIC) | binding signal (ELF4) | binding signal (ELK4) | binding signal (ETV2) | binding signal (ELF3) | binding signal (ERF) | binding signal (ETV3L) | binding signal (ETS2) | binding signal (ETV7) | binding signal (ELF5) | binding signal (ETV3) | binding signal (ETV6) | binding signal (SPDEF)
GCGTTT | 1.18 fold enrichment (6-mer frequency, TF over GST control) | 1.09 fold enrichment (6-mer frequency, TF over GST control) | 1.15 fold enrichment (6-mer frequency, TF over GST control) | 1.13 fold enrichment (6-mer frequency, TF over GST control) | 1.16 fold enrichment (6-mer frequency, TF over GST control) | 1.11 fold enrichment (6-mer frequency, TF over GST control) | 1.15 fold enrichment (6-mer frequency, TF over GST control) | 1.1 fold enrichment (6-mer frequency, TF over GST control) | 1.11 fold enrichment (6-mer frequency, TF over GST control) | 1.09 fold enrichment (6-mer frequency, TF over GST control) | 1.12 fold enrichment (6-mer frequency, TF over GST control) | 1.12 fold enrichment (6-mer frequency, TF over GST control) | 1.19 fold enrichment (6-mer frequency, TF over GST control) | 1.04 fold enrichment (6-mer frequency, TF over GST control) | 
ACCCAA | 1.05 fold enrichment (6-mer frequency, TF over GST control) | 1.08 fold enrichment (6-mer frequency, TF over GST control) | 1.2 fold enrichment (6-mer frequency, TF over GST control) | 1.18 fold enrichment (6-mer frequency, TF over GST control) | 1.08 fold enrichment (6-mer frequency, TF over GST control) | 1.13 fold enrichment (6-mer frequency, TF over GST control) | 1.26 fold enrichment (6-mer frequency, TF over GST control) | 1.13 fold enrichment (6-mer frequency, TF over GST control) | 1.13 fold enrichment (6-mer frequency, TF over GST control) | 1.04 fold enrichment (6-mer frequency, TF over GST control) | 1.14 fold enrichment (6-mer frequency, TF over GST control) | 1.06 fold enrichment (6-mer frequency, TF over GST control) | 1.01 fold enrichment (6-mer frequency, TF over GST control) | 1.09 fold enrichment (6-mer frequency, TF over GST control) | 1.04 fold enrichment (6-mer frequency, TF over GST control)

From paper PMC7862700, “An all-to-all approach to the identification of sequence-specific readers for epigenetic DNA modifications on cytosine”
